About 7,000 (2%) of roughly 350,000 compounds were called active. Many of the other results were omitted from the sample, so actives are more common in it than they were. A number with no mark means an inactive call. No stated cut-off is given here; in the data, active means activation above about 40%; inconclusive means no clear call, values can overlap the other calls; inactive means below that.
Test: raisers of Bmi1 knock-in reporter signal – mouse ES cells, Bmi1 luciferase knock-in, single point, esBAF inhibitor project, primary screen (AID 602393);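 further: 0% = median of the plate's neutral control wells and 100% = double that signal; a rise in the Bmi1 reporter signal indicates esBAF inhibition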
Details: 24 h, at 12.5 µM, stronger effect = higher value, 100% = twice the neutral-well signal
`O=C(CN1CCCCCC1)Nc1ccc(Br)cc1[N+](=O)[O-]` showed a reporter increase of -0.566%.
With `COc1ccc2[nH]cc(CCN3C(=O)c4ccc(C(=O)O)cc4C3=O)c2c1` the reporter increase was 77% (active).
With `COC(=O)c1c(-c2ccc(C)cc2)csc1N` the reporter increase was 0.96%.
Molecule `CO[C@@H]1CN(C)C(=O)c2cc(NS(C)(=O)=O)ccc2OC[C@H](C)N(C(=O)C2CC2)C[C@@H]1C` has a reporter increase of 0.928%.
Molecule `COc1cccc(-c2cnc3c(c2)C(=O)N([C@H](C)CO)C[C@@H](C)[C@H](CN(C)Cc2ccc(F)cc2)O3)c1` has a reporter increase of 1.81%.
Molecule `CC(C)N(C(=O)[C@H]1C[C@H](CC(=O)NCCC2=CCCCC2)C(=O)N2CCc3c([nH]c4cc(CCC(=O)N(C)C)ccc34)[C@]12C)C(C)C` has a reporter increase of 5.79%.
`CCNC(=O)C[C@@H]1CC[C@@H]2[C@@H](COc3ccc(NC(=O)c4cccc(C(F)(F)F)c4)cc3C(=O)N2C)O1` showed a reporter increase of 3.63%.
`Cc1ccc(S(=O)(=O)N2C[C@H](O)COC[C@@H]3O[C@@H](CC(=O)NCC4CCCCC4)CC[C@H]32)cc1` showed a reporter increase of -0.379%.
`C[C@@H](NC(=O)C[C@H]1CC[C@H](NS(=O)(=O)c2cccc(F)c2)[C@H](CO)O1)c1ccccc1` gave a reporter increase of -2.73%.
`Cc1cccc(N(CC(=O)N2CCOCC2)S(C)(=O)=O)c1` gave a reporter increase of 0.817%.
In the case of `CCC(=O)N(C)C[C@@H]1Oc2ncc(/C=C/c3ccccc3)cc2C(=O)N([C@@H](C)CO)C[C@H]1C`, the reporter increase was -3.12%.
In the case of `O=C(Nc1ccc2ccccc2c1[N+](=O)[O-])c1ccccc1`, the reporter increase was 114% (active).
With `COc1ccc(/C=C2\CCc3ccccc3C2=O)c(OC)c1OC` the reporter increase was 35.7% (active).
Work on `CC=Cc1ccc2n(c1=O)C[C@H]1[C@H](CO)[C@@H](C(=O)NC3CCCC3)N(Cc3ccncc3)[C@@H]21` (mixture of isomers) yielded a reporter increase of -6.02%.
With `CCC(=O)Nc1ccc2c(c1)C(=O)N(C)C[C@@H](OC)[C@@H](C)CN(Cc1ccccc1OC)[C@H](C)CO2` the reporter increase was -3.34%.
Work on `O=C(NCCc1ccc(F)cc1)c1ccc2nccnc2c1` yielded a reporter increase of -17.6%.
Work on `COCCCN1C(=O)c2ccc(C(=O)OCC(=O)NCc3ccccc3OC)cc2C1=O` yielded a reporter increase of -0.788%.
Work on `Cc1cccc(CN(C)C[C@@H]2OCc3cn(nn3)CCCC(=O)N([C@@H](C)CO)C[C@H]2C)c1` yielded a reporter increase of -0.643%.
With `C[C@H](CO)N1C[C@H](C)[C@H](CN(C)C(=O)c2ccncc2)Oc2cc(C#CC3(O)CCCC3)ccc2S1(=O)=O` the reporter increase was 2.01%.
In the case of `CCCNC(=O)[C@H]1[C@H](CO)[C@H]2Cn3c(ccc(C4=CCCC4)c3=O)[C@H]2N1C(=O)CC`, the reporter increase was -0.965%.
For `N=c1c2c(-c3ccccc3)c(-c3ccccc3)n(Cc3ccccc3)c2ncn1CCCO`, the reporter increase was -11.6%.
`Cc1noc(C)c1S(=O)(=O)N(C)C[C@@H]1OCCCC[C@@H](C)Oc2ccc(NC(=O)c3ccccc3)cc2C(=O)N([C@@H](C)CO)C[C@@H]1C` showed a reporter increase of 4.85%.
In the case of `C[C@H](CO)N1C[C@H](C)[C@H](CN(C)Cc2ccc(C(F)(F)F)cc2)Oc2c(NC(=O)C3CCOCC3)cccc2C1=O`, the reporter increase was -0.743%.
With `COc1ccc(S(=O)(=O)N(C)C[C@H]2OCCCC[C@@H](C)Oc3ccc(NS(=O)(=O)c4ccc(C)cc4)cc3C(=O)N([C@@H](C)CO)C[C@@H]2C)cc1` the reporter increase was 7.8%.
Work on `COc1ccc(NC(=O)N(C)C[C@@H]2OCCCC[C@H](C)Oc3ccc(NS(=O)(=O)c4c(C)noc4C)cc3C(=O)N([C@@H](C)CO)C[C@@H]2C)cc1` yielded a reporter increase of 10.5%.
Work on `O=C(NNC(=S)NC1CCCCC1)c1ccccc1Cl` yielded a reporter increase of 12.8%.
`O=C(NCC[C@H]1CC[C@H](NS(=O)(=O)c2ccccc2)[C@H](CO)O1)c1cc(Cl)cc(Cl)c1` showed a reporter increase of 1.99%.
With `Cc1ccc(Cc2c(-c3ccco3)nc3ccc(Cl)cn23)cc1` the reporter increase was -7.76%.
For `CSc1ccccc1-c1nnc(-c2ccc(Cl)cc2)o1`, the reporter increase was 67.2% (active).
In the case of `O=C(Nc1ccc(Cl)c(Cl)c1)c1ccccc1NC(=O)C1CC=CCC1C(=O)O` (stereo not drawn), the reporter increase was 92.4% (active).
`CC(C)(C)C1CCC(=NNC(=O)c2cc(-c3ccccc3)n[nH]2)CC1` (stereo not drawn) showed a reporter increase of -0.812%.
For `O=C(CN1CCCCCC1)Nc1ccc(Cl)cc1F`, the reporter increase was -12.4%.
In the case of `O=C(NCc1ccccn1)c1cc(-c2ccccc2Cl)on1`, the reporter increase was 54.4% (active).
For `CCOc1ccc(C(=O)Nc2ccc(CN3CCOCC3)cc2)cc1Cl`, the reporter increase was 9.32%.
With `COCn1c(COc2ccccc2)nc2ccccc21` the reporter increase was 80.5% (active).
Work on `CC(C)NC(=O)N(C)C[C@H]1Oc2ncc(C#CC3(O)CCCC3)cc2C(=O)N([C@H](C)CO)C[C@@H]1C` yielded a reporter increase of 0.475%.
With `Cc1cc(NC(=O)CSc2nc3c(cc2C#N)CCCCC3)no1` the reporter increase was -7.82%.
For `O=C(OCC(O)C(O)COC(=O)c1ccccc1)c1ccccc1` (stereo not drawn), the reporter increase was -4.1%.
For `Cc1ccc(OCc2cc(C(=O)N(C)CCc3ccccc3)no2)cc1C`, the reporter increase was 71.6% (active).
For `Cc1nn(C(=O)c2ccoc2C)c(N)c1-c1ccccc1`, the reporter increase was 78.5% (active).
For `N#Cc1ccc(C2N=C(c3ccccc3)NO2)cc1` (stereo not drawn), the reporter increase was 65.2% (active).
With `Cc1ccc(-c2csc(NC(=O)Cc3cccs3)n2)cc1C` the reporter increase was 48.9% (active).
With `C[C@@H]1CN([C@@H](C)CO)C(=O)Cc2cc(NC(=O)CCN3CCOCC3)ccc2O[C@@H]1CN(C)C(=O)Nc1cccc2ccccc12` the reporter increase was -0.153%.
`Cc1nonc1NC(=O)CSc1nc2ccccc2cc1C#N` showed a reporter increase of 36.1%.
Molecule `COc1ccc(CN(C)C[C@@H]2OCCCC[C@H](C)Oc3ccc(NS(=O)(=O)c4ccc(F)cc4)cc3C(=O)N([C@@H](C)CO)C[C@@H]2C)cc1` has a reporter increase of -7.82%.
In the case of `O=C(NCCc1ccc2c(c1)OCCO2)c1cc2ccccc2o1`, the reporter increase was 24.4%.
With `Cc1ccnc(NC(=O)c2ccc(Cl)c([N+](=O)[O-])c2)c1` the reporter increase was 30.4%.
`Cn1cccc1C(=O)N1CCc2ccccc2C1` gave a reporter increase of 28.8%.
For `O=C(CSc1nc2ccccc2[nH]1)c1cccs1`, the reporter increase was 79.4% (active).
Work on `O=C(C[C@@H]1C=C[C@@H](NC(=O)c2cccnc2)[C@H](CO)O1)NCCN1CCCCC1` yielded a reporter increase of -3.44%.
`C[C@@H]1CN([C@H](C)CO)S(=O)(=O)c2ccc(C#CC3CCCC3)cc2O[C@@H]1CN(C)Cc1ccccc1C(=O)O` showed a reporter increase of -3.9%.
For `Cc1noc(C)c1S(=O)(=O)Nc1ccc2c(c1)C(=O)N([C@H](C)CO)C[C@@H](C)[C@@H](CN(C)S(=O)(=O)c1ccc(Cl)cc1)O2`, the reporter increase was 6.53%.
`CN1CCN(CCNC(=O)Nc2ccccc2[N+](=O)[O-])CC1` gave a reporter increase of -5.22%.
